PLK1 PBD block: PLK1 (human) polo-box domain binding inhibition. P53350. Plk1 PBD binding of FITC phosphopeptide, fluorescence polarization. Potency, µM, for inactives: max response, negative = inhibition, actives largely listed as inhibitors. 360,000 tested, 2.8% active; note: series mostly up to about 57 µM; nearly all actives have a fitted effect of over 65% in size
TDP1 inh: inhibitors of human tyrosyl-DNA phosphodiesterase TDP1. Q9NUW8. recombinant TDP1, AlphaScreen DNA substrate cleavage. Potency, µM (series often up to 130 µM), for inactives: at the top dose activity change, negative = inhibition, actives largely listed as inhibitors. 350,000 tested, 0.28% active. AID 485290; note: nearly all actives have a fitted effect of over 40% in size
Target sequence (Q9NUW8 whole entry, looked up): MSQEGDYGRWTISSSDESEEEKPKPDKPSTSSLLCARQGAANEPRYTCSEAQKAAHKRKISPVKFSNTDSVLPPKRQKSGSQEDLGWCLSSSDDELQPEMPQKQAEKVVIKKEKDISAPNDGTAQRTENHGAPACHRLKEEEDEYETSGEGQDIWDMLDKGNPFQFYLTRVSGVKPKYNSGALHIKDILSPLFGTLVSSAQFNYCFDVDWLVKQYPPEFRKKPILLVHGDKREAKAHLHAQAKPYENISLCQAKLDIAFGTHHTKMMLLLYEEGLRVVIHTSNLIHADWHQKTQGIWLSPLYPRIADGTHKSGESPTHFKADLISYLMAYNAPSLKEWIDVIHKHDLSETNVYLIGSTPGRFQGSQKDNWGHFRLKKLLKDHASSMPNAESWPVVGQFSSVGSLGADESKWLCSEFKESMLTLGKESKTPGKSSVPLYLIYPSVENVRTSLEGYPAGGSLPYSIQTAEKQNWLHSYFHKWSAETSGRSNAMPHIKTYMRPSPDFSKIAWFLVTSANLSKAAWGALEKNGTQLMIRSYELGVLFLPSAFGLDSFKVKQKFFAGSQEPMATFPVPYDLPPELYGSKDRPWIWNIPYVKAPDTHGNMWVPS
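Recombinant E. coli-expressed Tdp1 (1 nM) preincubated with compound 15 min at RT, then 5'-biotin/3'-phosphotyrosine-FITC DNA substrate (15 nM) added for 5 min. AlphaScreen beads (10 ug/ml) added, 10 min RT; tyrosine-FITC cleavage read as signal loss.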
DT40 TDP1 CPT: growth inhibition of DT40 Tdp1-/-;hTDP1 cells with camptothecin (screen for TDP1 inhibitors); chicken DT40 Tdp1-/-;hTDP1 cells + 20 nM CPT, ATP luminescence, 48 h; Potency, µM (doses to about 46.2 µM), inactives show top-dose activity change, negative = growth inhibition, usual class: inhibitors; 420,000 tested, 12% active; AID 686979; note: nearly all actives have a fitted effect of over 55% in size
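Chicken DT40 Tdp1-/- cells complemented with human TDP1, 400 cells/well, exposed to compounds plus 20 nM camptothecin for at least 48 h at 37 C; viability read as ATP content by CellTiter-Glo luminescence.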
KAT2A inh: blocks human GCN5L2 histone acetyltransferase | GCN5L2 HAT assay, ThioGlo1 CoA-SH fluorescence | 390,000 tested, 0.21% active | Potency, µM (titrated, usually from 58.9 µM), for inactives: at the highest dose activity change, negative = inhibition, actives largely listed as inhibitors
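Preincubate 20nM GCN5L2 with compound 15 min, RT → add 50uM ThioGlo1 + 75uM H3(1-25) + 70uM acetyl-CoA → read fluorescence 0 and 20 min. Primary qHTS; fluorescent artifacts likely.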
VDR inhibitor: vitamin D3 receptor (human) inhibition | 400,000 tested, 0.93% active | VDR-SRC2-3 peptide fluorescence polarization, 2 h | Potency, µM, inactives show max response, negative = inhibition, most hits filed as inhibitors | P11473
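Measured by FP: displacement of SRC2-3 coactivator peptide from VDR by library compounds, following a two-hour ambient incubation.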
DT40 TDP1 no CPT: qHTS for Inhibitors of human tyrosyl-DNA phosphodiesterase 1 (TDP1): qHTS in cells in absence of CPT. AID 686978, 2013. 420,000 tested, 15% active. DT40 Tdp1-/- hTDP1 cells, no CPT, ATP luminescence, 48 h. Potency, µM (top dose mostly 46.2 µM), without a hit: at the highest dose activity change, negative = growth inhibition, actives largely listed as inhibitors; note: nearly all actives have a fitted effect of over 55% in size
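DT40 Tdp1-/-;hTDP1 cells, no CPT (DMSO vehicle only), 400 cells/well; compounds pin-transferred; ≥48 hr, 37 °C; CellTiter-Glo 30 min RT dark, luminescence read.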
Numbers without * were called inactive; ? = inconclusive; · = not tested or not shown; [ ] = dose if it differs, or a comment. In the library only some 18% were active in any assay of this set; here they are far more common. Calls come from the whole dose curve; as a rule, active = well fitted curve in the direction sought with a large enough effect; inconclusive = small, poorly fitted or top-dose-only effect, or another doubt; inactive = no such curve, though single readings can be large; an effect the other way counts as inactive or inconclusive. % is set by controls: 0 for no effect and ±100 for the full control effect; potency is the fitted concentration of half-maximal effect.

SMILES	PLK1 PBD block	TDP1 inh	DT40 TDP1 CPT	KAT2A inh	VDR inhibitor	DT40 TDP1 no CPT
O=C(Nc1ccccc1C(=O)Nc1nnc(C(F)(F)F)s1)c1ccccc1Cl	27µM*	4%	?	-21%	-21%	16µM*
COc1ccc2[nH]c(=O)c(-c3nnn(-c4ccccc4)n3)cc2c1	-6%	6%	?	-6%	3%	?
COC(=O)c1c(SCC(=O)NC2CCCCC2)[nH]c2ccccc2c1=O	-6%	·	14%	-10%	22%	?
O=C(c1cc(S(=O)(=O)N2CCOCC2)ccc1Cl)N1CCC(Cc2ccccc2)CC1	-1%	·	?	-7%	-6%	?
Cn1c2c(c(=O)n(C)c1=O)C(c1ccc(Br)cc1)C(C#N)=C(N)N2 (centres undefined)	-6%	·	?	-8%	-15%	23µM*
CC(C)Oc1ccc2ccccc2c1CNC[C@H]1O[C@@H](n2cnc(C(N)=O)n2)[C@H](O)[C@@H]1O	-15%	·	29%	·	-12%	-13%
CN(C)S(=O)(=O)N1CCC(Oc2cccc(C(=O)NC3CCCCC3)c2)CC1	15µM*	2%	18µM*	-4%	?	?
c1ccc2c(c1)CC1(CCCCC1)n1nnnc1-2	0%	2%	15µM*	-4%	13%	23µM*
CCCn1c2ccc(C)cc2c2n[nH]c(=S)nc21	27µM*	·	?	27%	-15%	15µM*
Cc1ccccc1-c1cc2nc(Oc3ccc4c(c3)OCO4)n(C)c(=O)c2s1	-1%	·	12µM*	·	·	?
Cc1ccc(CSC2=Nc3ccccc3C3=NC(CCC(=O)N4CCN(c5ccccc5)CC4)C(=O)N23)cc1 (centres undefined)	·	0%[12.3 µM]	21µM*	-7%	0%	21µM*
COc1cc(/C=C(\C#N)C(=O)N2CCOCC2)cc(Br)c1O	21µM*	0%	?	-6%	8%	?
COc1cccc(/C=N/NC(=O)c2cc3cc([N+](=O)[O-])ccc3s2)c1O	?	1%	0.92µM*	?	-2%	0.46µM*
CCc1cc(C(=O)N2CCN(S(=O)(=O)c3ccccc3F)CC2)sc1C	-25%	-1%[56.1 µM]	-24%	-4%	24%	-16%
COc1ccccc1N1CCN(c2ccc3c(c2)S(=O)(=O)c2cccc(C(=O)NCC4CC4)c2C3=O)CC1	-2%	·	18µM*	·	·	7.3µM*
CCn1c(=O)c([N+](=O)[O-])c(NC2CCS(=O)(=O)C2)c2ccccc21 (centres undefined)	-6%	·	-12%	1%	10%	-26%
COc1ccc(OC)c(NC(=O)Nc2nnc(COCCO)s2)c1	-2%	·	-24%	·	·	0%
c1ccc(-c2nnc(-c3ccccn3)c(-c3ccccn3)n2)nc1	?	-1%	?	-7%	-8%	?
COc1cccc(C2=Nc3cccc4cccc(c34)N2)c1	-11%	-4%	?	37%	-21%	?
CCOC(=O)c1cc(-c2ccc(OC)cc2)n(CCC(=O)NCCc2ccc(OCC)c(OCC)c2)c1C	·	2%	?	-2%	23%	?
CCOC(=O)c1ccc(NC(=O)CSc2nc3c(c(=O)n2C)SC(C)C3)cc1 (centres undefined)	-1%	12%	18µM*	-12%	-9%	26µM*
CCCn1c(N)c(C(=O)CN(C)CC(=O)Nc2c(C)cc(C)cc2C)c(=O)[nH]c1=O	-7%	10%	-16%	4%	-11%	?
CCC(C)n1c(SCC(=O)Nc2cc(C(C)(C)C)nn2-c2ccccc2)nc2ccccc2c1=O (centres undefined)	-1%	4%	?	-9%	-12%	26µM*
CC1(NC(=O)CCc2nc3sc4c(c3c(=O)[nH]2)CCCC4)CCS(=O)(=O)C1 (centres undefined)	-25%	·	0%	?	16%	-15%
O=C(NCc1ccccc1Br)C1CCCN(C(=O)N2CCOc3ccccc32)C1 (centres undefined)	·	1%	?	-7%	12%	?
SMILES	PLK1 PBD block	TDP1 inh	DT40 TDP1 CPT	KAT2A inh	VDR inhibitor	DT40 TDP1 no CPT
CCN(CC)S(=O)(=O)c1ccc2[nH]cc(C(=O)NCCC3=CCCCC3)c(=O)c2c1	-1%	-2%	10µM*	-8%	8%	18µM*
O=S(=O)(c1cccc(Cn2nnc(-c3ccccc3)n2)c1)N1CCOCC1	-2%	-1%	23µM*	-2%	9%	21µM*
Cc1ccc(OCC2Cn3c(nc4c3c(=O)[nH]c(=O)n4C)O2)cc1C (centres undefined)	-14%	·	?	7%	-3%	10µM*
CN(C)CCn1cnc2c(c1=N)C(c1ccccc1)c1ccc3ccccc3c1O2 (centres undefined)	5%	·	18µM*	0%	11%	?
Cc1ccc(CNC(=O)CSC2=Nc3ccccc3N=C(c3ccc(F)cc3)C2)cc1	·	3%	-11%	-9%	13%	6%
COc1ccc(CCC(=O)Nc2ccc(OC)c(S(=O)(=O)N3CCCCC3)c2)cc1	-14%	-1%	?	4%	5%	-23%
CN1CCN(c2ncc3nc(-c4cccs4)c(=O)n(Cc4cccs4)c3n2)CC1	·	·	18µM*	-21%	?	?
O=C(NCCc1ccc(Cl)cc1)c1ccc2c(c1)N(Cc1cccc(Cl)c1)C(=O)c1ccccc1S2(=O)=O	·	5%	?	-2%	7%	7.3µM*
N#Cc1c(-c2ccncc2)c2c([nH]c1=O)-c1ccccc1OC2	·	·	·	-14%	·	·
Cc1ccccc1NCc1cccn1-c1nnc(N2CCC(C)CC2)s1	·	8%	?	1%	-7%	?
CC(N)c1csc(Nc2ccc(C(=O)NCCCO)cn2)n1 (centres undefined)	10%	·	-14%	·	·	-11%
c1csc(C(c2nnnn2C2CCCCC2)N2CCCC3(CCCCC3)C2)c1 (centres undefined)	-2%	1%	?	-5%	20%	23µM*
CN(CCc1ccccc1)C(=O)c1ccc(NC(=O)Cc2ccc(NC(=O)C3CCCN(C(=O)C4CCCCC4)C3)cc2)cc1 (centres undefined)	-13%	·	?	·	1%	?
COc1cccc(CCN2C(=O)CCC3=C2CCC3=O)c1	-1%	·	-22%	·	·	-7%
Cc1ccc(N=C2C(=O)Nc3ccc(Br)cc32)cc1	-6%	·	18µM*	2%	?	12µM*
CCN1CCCC1CNC(=O)c1cnn(-c2nccc(-c3ccccc3F)n2)c1C (centres undefined)	·	·	-2%	·	·	-19%
CCN(Cc1ccccc1)c1ccc(/C=N/N=C(N)N)cc1	-5%	8%	10µM*	-3%	-16%	13µM*
Cc1ccccc1N=Cc1cccc(O)c1O	-18%	8%	?	-19%	14µM*	10µM*
CC[C@@H](C)[C@@H](C(=O)Nc1ccc(C)cc1)N1Cc2ccccc2C1=O	·	-1%	?	-6%	-11%	?
